# Results from PubChem BioAssay AID651610 (Broad Institute, 2012).
# About 3,900 (1.1%) of roughly 360,000 compounds were called active. The entries come from a sample that favours actives as a whole. A number with no mark means an inactive call.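 Rule for the calls: active = mean replicate inhibition score of at least 50 and every replicate individually at or above 50; inconclusive = only one of the two criteria met; inactive = mean below 50 and not all replicates reaching 50.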
# Assay: inhibitors of HIV-1 Env-driven cell-cell fusion, primary screen, HeLa-JRFL effector, CEM21 target cells, luciferase (AID 651610);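 note: 0% = plate neutral controls and 100% = maraviroc near 300 nM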
# Conditions: active compounds read high; at 16.7 µM unless noted
row,SMILES,inhibition
1,Cc1ccc(-n2c(O)c(C=Nc3ccc(S(=O)(=O)Nc4ncccn4)cc3)c3ccccc3c2=O)cc1C,65% [at 12.3 µM] (active)
2,CC(=O)Nc1ccc(C=Cc2ccc([N+](=O)[O-])cc2)cc1,-56.5% [at 12.3 µM]
3,O=c1[nH]c2cccnc2n(CCNc2ncc(C(F)(F)F)cc2Cl)c1=O,-11.9% [at 12.3 µM]
4,CN(C)CCCn1c(=O)n(Cc2ccccc2)c(=O)c2c3c(sc21)CCCCC3,63.7% [at 12.3 µM] (active)
5,CO[C@@H]1CN(C)C(=O)c2cc(NC(=O)C3CCOCC3)ccc2OC[C@H](C)N(C)C[C@H]1C,0.584%
6,C[C@@H]1CN([C@@H](C)CO)C(=O)Cc2cc(NS(=O)(=O)c3ccc(F)cc3)ccc2O[C@@H]1CN(C)S(=O)(=O)c1cccs1,2.26%
7,C[C@@H]1CN([C@H](C)CO)C(=O)c2cccc(N(C)C)c2O[C@H]1CN(C)S(=O)(=O)c1cn(C)cn1,-2.57%
8,O=C(N[C@H]1CC[C@@H](CCNC(=O)C2CCC2)O[C@@H]1CO)c1ccncc1,7.35%
9,Cc1nn(Cc2ccc(F)cc2)c(C)c1NC(=O)c1noc2c1CCc1ccccc1-2,57.4% [at 12.3 µM] (active)
10,C[C@H]1CCCCO[C@H](CN(C)C(=O)NC2CCCCC2)[C@@H](C)CN([C@@H](C)CO)C(=O)c2cc(NC(=O)Nc3ccc4c(c3)OCO4)ccc2O1,62.7% (active)
11,COc1ccc(CCNC(=O)CSc2nc(-c3ccc(OC)c(OC)c3)ccc2C#N)cc1,4.49% [at 12.3 µM]
12,CC(=O)c1ccc(S(=O)(=O)N2CCN(C(=O)/C=C/c3ccc4ccccc4n3)CC2)cc1,21.1% [at 12.3 µM]
13,Cc1ccc(CN2CC(C(=O)N3CCN(S(=O)(=O)c4ccccc4)CC3)CC2=O)cc1 (configuration not stated),64.5% [at 12.3 µM] (active)
14,C[C@H](CO)N1C[C@H](C)[C@H](CN(C)S(=O)(=O)c2ccccc2)Oc2c(NC(=O)Nc3ccccc3)cccc2C1=O,-1.17%
15,Cc1ccccc1N1CCN(C(=O)c2cccnc2)CC1,6.64% [at 12.3 µM]
16,CCCCn1nnnc1C(c1ccccc1)N1CCN(c2ccccc2OC)CC1 (configuration not stated),6.77% [at 12.3 µM]
17,O=C(C[C@H]1C[C@@H]2c3cc(NS(=O)(=O)c4ccc(F)cc4)ccc3O[C@@H]2[C@@H](CO)O1)NCc1cccc(F)c1,10.7%
18,CSCCC(NS(=O)(=O)c1ccc2c(c1)oc(=O)n2C)C(=O)NC1CCCc2ccccc21 (configuration not stated),87% [at 12.3 µM] (active)
19,CCOC(=O)N1CCN(Cc2nc(Cc3cccc(C(F)(F)F)c3)no2)CC1,-3.49% [at 12.3 µM]
20,COc1ccc(NC(=O)Nc2ccc3c(c2)C(=O)N([C@@H](C)CO)C[C@@H](C)[C@H](CN(C)C(=O)NC(C)C)OCCCC[C@H](C)O3)cc1,11.6%
21,COc1ccc(NC(=O)Nc2ccc3c(c2)C(=O)N([C@@H](C)CO)C[C@H](C)[C@H](CN(C)Cc2ccc(C(F)(F)F)cc2)OCCCC[C@H](C)O3)cc1,55.7% (active)
22,CCCOc1ccc(N2C(=O)CC(N(CCc3ccc(S(N)(=O)=O)cc3)C(C)=O)C2=O)cc1 (configuration not stated),19.9% [at 12.3 µM]
23,COc1ccc(C#Cc2cnc3c(c2)C(=O)N([C@H](C)CO)C[C@@H](C)[C@@H](CN(C)C(=O)CN(C)C)O3)cc1,-3.11%
24,Cn1c(=O)c2c(nc(NCCc3ccccc3)n2Cc2ccccc2)n(C)c1=O,86.6% [at 12.3 µM] (active)

row,SMILES,inhibition
1,COCC(=O)N1C[C@@H](C)[C@H](OC)CN(C)C(=O)c2cc(NC(=O)c3cc(C)on3)ccc2OC[C@@H]1C,-4.38%
2,Cc1sc2nc(SCCO)n(-c3ccccc3)c(=O)c2c1C,14.7% [at 12.3 µM]
3,COc1ccc(C2CC(c3cccs3)Nc3nnnn32)cc1 (configuration not stated),15.5% [at 12.3 µM]
4,C[C@@H]1CN([C@H](C)CO)C(=O)c2c(c3ccccc3n2C)-c2ccccc2CO[C@H]1CN(C)S(=O)(=O)c1ccccc1F,6.3%
5,O=C1c2cccnc2C(Nc2ccc(S(=O)(=O)N3CCCCCC3)cc2)N1Cc1ccccc1 (configuration not stated),75.5% [at 12.3 µM] (active)
6,CN(C)c1ccc2c(c1)[C@@H]1C[C@@H](CC(=O)NCc3ccccn3)O[C@H](CO)[C@@H]1O2,6.38%
7,COc1cccc(Nc2nc(N)c([N+](=O)[O-])c(NCc3ccco3)n2)c1,56.2% [at 12.3 µM] (active)
8,C[C@H](CO)N1C[C@H](C)[C@@H](CN(C)CC2CCOCC2)Oc2ncc(C#Cc3ccc(F)cc3)cc2C1=O,7.54%
9,Cc1cc(CNC(=O)c2cccc([N+](=O)[O-])c2)c2ccccc2n1,60.8% [at 12.3 µM] (active)
10,CO[C@H]1CN(C)C(=O)c2cc(NS(=O)(=O)c3ccccc3)ccc2OC[C@H](C)N(C(=O)NC(C)C)C[C@@H]1C,-19%
11,C[C@H]1CCCCO[C@H](CN(C)C(=O)Nc2ccc3c(c2)OCO3)[C@@H](C)CN([C@@H](C)CO)C(=O)c2cc(NC(=O)Nc3ccccc3)ccc2O1,-15.3%
12,O=C(C[C@@H]1CC[C@H]2NC[C@H](O)COC[C@@H]2O1)NCCN1CCCCC1,-8.63%
13,C[C@H](NC(=O)C[C@H]1CC[C@H]2[C@@H](COC[C@H](O)CN2C(=O)Nc2cccc(Cl)c2)O1)c1ccccc1,-9.13%
14,CCN1C[C@@H]2[C@@H]3C(=O)N(Cc4ccccc4)C(=O)[C@@H]3[C@](Cc3ccccc3)(C(=O)OC)N2C1=NC1CCCCC1,16.7% [at 12.3 µM]
15,Cn1c(C(=O)N2CCC(C(N)=O)CC2)cc2c(=O)n(C)c3ccccc3c21,0.068% [at 12.3 µM]
16,CN(C)CC(=O)N[C@H]1CC[C@H](CCNC(=O)C2CCCCC2)O[C@H]1CO,-245%
17,C[C@@H]1CN([C@H](C)CO)C(=O)c2cc(NS(=O)(=O)c3cn(C)cn3)ccc2O[C@@H](C)CCCCO[C@H]1CN(C)C,1.08%
18,Cn1c2ccccc2c2c(C(=O)N3CCN(c4ccc(F)cc4)CC3)cn(C3CCCC3)c(=O)c21,67.5% [at 12.3 µM] (active)
19,COc1ccc2cc(C3=CC(=O)C[C@H](c4ccc5c(c4)OCO5)C3)ccc2c1,-8.67% [at 12.3 µM]
20,O=C(c1ccccc1)N1CCN(c2cc(-c3ccccc3)nc3cc(-c4cccc(Cl)c4)nn23)CC1,57.4% [at 12.3 µM] (active)
21,O=C(Nc1cccn(Cc2c(Cl)cccc2Cl)c1=O)c1ccc(Cl)cc1,76.4% [at 12.3 µM] (active)
22,Cc1ccc(NS(=O)(=O)c2ccc(C(C)(C)C)cc2)cn1,3.22% [at 12.3 µM]
23,O=C(NCc1ccc2c(c1)OCO2)C12CC3CC(CC(C3)C1)C2,8.77% [at 12.3 µM]
24,O=C(CSc1nc(O)c(Cc2ccccc2)c(=O)[nH]1)Nc1nc2c(s1)CCCC2,25.1% [at 12.3 µM]

row,SMILES,inhibition
1,CCOc1ccc(NC(=O)CC2C(=O)N(c3ccccc3)C(=O)N2CCOC)cc1 (configuration not stated),-3.16% [at 12.3 µM]
2,COc1ccc(CCNC(=O)CS(=O)(=O)Cc2nc(-c3ccc(C)cc3)oc2C)cc1OC,9.54% [at 12.3 µM]
3,CC(=O)c1ccc(S(=O)(=O)N2CCC3(CC2)OCCO3)cc1,-7.27% [at 12.3 µM]
4,COc1ccc(-c2cn[nH]c2-c2ccc(OC)cc2)cc1,60.2% [at 12.3 µM] (active)
5,COc1ccc(NC(=O)c2oc3ccc(S(=O)(=O)N4CCOCC4)cc3c2C)cc1,6.27% [at 12.3 µM]
6,CCC(CC)c1nnc(NC(=O)C2=COCCO2)s1,-12% [at 12.3 µM]
7,COc1ccccc1CNC(=O)CCCN1C(=O)NC2(CCCC2)C1=O,2.68% [at 12.3 µM]
8,O=C(C[C@H]1CC[C@H](NS(=O)(=O)c2ccccc2)[C@H](CO)O1)NCc1ccncn1,2.23%
9,COc1cccc(S(=O)(=O)Nc2ccc3c(c2)[C@@H]2C[C@@H](CC(=O)NC4CCCCC4)O[C@H](CO)[C@@H]2O3)c1,-5.43%
10,Cc1ccc(S(=O)(=O)N2CCC(C(=O)N3CCCCCCC3)CC2)cc1,-2.71% [at 12.3 µM]
11,O=C(O)CC/C(=C\c1cc2c(cc1Br)OCO2)c1nc2ccccc2s1,-9.93% [at 12.3 µM]
12,CCc1ccc(CN(C)Cc2nc(Cc3ccccc3)no2)nc1,9.8% [at 12.3 µM]
13,C[C@@H]1CCCCO[C@H](CN(C)C)[C@H](C)CN([C@@H](C)CO)C(=O)c2cc(NS(=O)(=O)c3ccccc3)ccc2O1,19.2%
14,COc1ccc(-c2nnc(SCC(=O)c3ccc4c(c3)OCCO4)o2)cc1,22.9% [at 12.3 µM]
15,C[C@@H]1CN([C@@H](C)CO)S(=O)(=O)c2ccc(-c3cccnc3)cc2O[C@H]1CN(C)CC1CCOCC1,-3.87%
16,CC(C)CC#Cc1cnc2c(c1)C(=O)N([C@@H](C)CO)C[C@H](C)[C@@H](CN(C)C(=O)c1cccc(F)c1)O2,-7.05%
17,Cc1ccccc1-c1cnc2c(c1)C(=O)N([C@H](C)CO)C[C@H](C)[C@@H](CN(C)C(=O)c1ccccc1)O2,-8.15%
18,Clc1ccc2c(c1)C1=C(C(c3ccncc3)O2)C(c2ccc(Br)cc2)n2ncnc2N1 (configuration not stated),74.5% [at 12.3 µM] (active)
19,COc1ccc(NC(=O)Nc2ccc3c(c2)C(=O)N([C@H](C)CO)C[C@H](C)[C@H](CN(C)S(=O)(=O)c2ccc(OC)cc2)O3)cc1,59.4% (active)
20,COc1cc(CNC2CCCCC2)c(Br)cc1OC1CCCC1,-65.6% [at 12.3 µM]
21,Cc1noc(C)c1C(=O)N(C)C[C@H]1OCc2ccccc2-c2c(n(C)c3ccccc23)C(=O)N([C@@H](C)CO)C[C@H]1C,-3.54%
22,C[C@@H]1CCCCO[C@H](CN(C)S(=O)(=O)c2cn(C)cn2)[C@H](C)CN([C@@H](C)CO)C(=O)c2cc(NC(=O)Nc3ccc(C(F)(F)F)cc3)ccc2O1,-4.59%
23,C[C@@]12C(=O)N(c3cccc(Br)c3)C(=O)N1[C@H](c1ccc(Cl)cc1)[C@@H]1C(=O)N(C3CCCCC3)C(=O)[C@@H]12,-9.25% [at 12.3 µM]
24,CN(c1ccccc1)S(=O)(=O)c1ccc(C(=O)NCCc2ccccc2)cc1,-11.1% [at 12.3 µM]
